VDR inh: Inhibitors of the vitamin D receptor (VDR): qHTS; Vitamin D3 receptor (Homo sapiens), P11473; 400,000 compounds, 0.93% hits; VDR-SRC2-3 peptide fluorescence polarization, 2 h; Potency, µM, without a hit: max response, negative = inhibition, most hits filed as inhibitors; AID 504847, 2011; further: potency means the concentration at half of the fitted maximal effect; on the % scale 0 is the no-effect control and ±100 the full control effect
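Fluorescence polarization assay of small-molecule disruption of VDR binding to coregulator peptide SRC2-3. Compounds and controls pin-transferred, then read after 2 h incubation at ambient room temperature.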
GoLoco inh red: qHTS Assay for Inhibitors of RGS12 GoLoco Motif Activity (Red Fluorophore). Guanine nucleotide-binding protein G(i) subunit alpha-1 (Homo sapiens), P63096. Potency, µM (doses to about 61.6 µM), without a hit: at the highest dose activity, negative = inhibition, usual class: inhibitors. Gai1:RGS12 GoLoco peptide FP, rhodamine, 10 min. 230,000 compounds, 0.44% hits. AID 880, 2007; active means well fitted inhibition curve with a large enough effect, not every such curve was filed as active; inactive means no such curve, though single readings can be large or run the other way; further: potency means the concentration at half of the fitted maximal effect; on the % scale 0 is the no-effect control and ±100 the full control effect; nearly all actives have a fitted effect of over 30% in size
Target sequence (P63096 whole entry, looked up): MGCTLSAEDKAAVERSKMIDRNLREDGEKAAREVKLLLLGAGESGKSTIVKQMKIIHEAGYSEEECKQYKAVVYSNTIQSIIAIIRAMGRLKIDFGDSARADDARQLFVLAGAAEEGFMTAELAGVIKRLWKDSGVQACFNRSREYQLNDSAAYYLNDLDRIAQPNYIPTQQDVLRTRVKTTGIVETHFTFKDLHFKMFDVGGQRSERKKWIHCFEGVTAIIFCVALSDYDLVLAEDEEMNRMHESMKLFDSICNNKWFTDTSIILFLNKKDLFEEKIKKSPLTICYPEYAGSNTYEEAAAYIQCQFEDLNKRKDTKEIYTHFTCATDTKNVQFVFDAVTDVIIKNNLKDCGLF
HTT aggregate: qHTS Multiplex Assay to Identify Dual Action Probes in a Cell Model of Huntington: Aggregate Formation (GFP). PC12 HttQ103-GFP aggregates, Acumen cytometry, 40 h. AID 1688, 2009. 220,000 compounds, 1.1% hits. Potency, µM (series often up to 46.1 µM), for the others: at the top dose activity change, negative = inhibition, hits mostly inhibitors; further: potency means the concentration at half of the fitted maximal effect; on the % scale 0 is the no-effect control and ±100 the full control effect; nearly all actives have a fitted effect of over 60% in size
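Aggregate formation scored by laser-scanning cytometer (488 excitation, 500–530 emission) in lysed PC12 cells expressing Q103-GFP after 100 nM tebufenozide induction; library tested in dose series, with ATPLite reagent added in the multiplex.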
KDM4E inh: qHTS Assay for Inhibitors of Human Jumonji Domain Containing 2E (JMJD2E); Lysine-specific demethylase 4E (Homo sapiens), B2RXH2; JMJD2E catalytic domain, FDH-coupled NADH fluorescence (FDH is formaldehyde dehydrogenase); Potency, µM (highest dose often 57.1 µM), without a hit: top-dose activity change, negative = inhibition, hits mostly inhibitors; 230,000 compounds, 1.6% hits; active means well fitted inhibition curve with a large enough effect, not every such curve was filed as active; inconclusive means small, poorly fitted or top-dose-only effect, or another doubt; inactive means no such curve, though single readings can be large or run the other way;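 further: potency means the concentration at half of the fitted maximal effect; 0% = wells with enzyme and -100% = buffer wells without enzyme; nearly all actives have a fitted effect of over 50% in size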
Target sequence (B2RXH2 1-337 limits assumed): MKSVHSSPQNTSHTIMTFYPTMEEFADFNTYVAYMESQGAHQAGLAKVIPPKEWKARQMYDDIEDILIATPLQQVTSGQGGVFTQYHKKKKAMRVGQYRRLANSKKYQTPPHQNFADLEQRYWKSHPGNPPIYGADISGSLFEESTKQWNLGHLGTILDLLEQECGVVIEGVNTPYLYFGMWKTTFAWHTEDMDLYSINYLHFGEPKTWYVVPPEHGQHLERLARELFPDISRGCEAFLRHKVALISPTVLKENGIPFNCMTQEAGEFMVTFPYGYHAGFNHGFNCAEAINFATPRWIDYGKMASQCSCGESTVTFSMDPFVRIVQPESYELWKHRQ
HTT cytoprotect: qHTS Multiplex Assay to Identify Dual Action Probes in a Cell Model of Huntington: Cytoprotection (ATP); PC12 HTT-Q103 induced, cytoprotection, ATP luminescence, 40 h; Potency, µM (top dose mostly 56.4 µM), inactives show cytoprotection (ATP increase), actives largely listed as activators; 230,000 compounds, 0.14% hits; AID 1471, 2008; further: potency means the concentration at half of the fitted maximal effect; % of control where 0% means no effect; nearly all actives have a fitted effect of over 45% in size
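Readout: ATPlite luminescence (ATP level). Model: stable PC12, inducible Htt exon1 Q103-GFP. Inducer: tebufenozide, 100 nM final. Compounds: dose series. No G418 in medium.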
Coupling enz: qHTS Assay for Inhibitors of Fructose-1,6-bisphosphate Aldolase from Giardia Lamblia: Coupling assay counterscreen; AID 2472, 2010; 290,000 compounds, 0.67% hits; coupling enzyme system counterscreen, AmpLite Red fluorescence; activity change, negative = inhibition, % at 58.2 µM, hits read low; in the data active means activity change below about -30%; further: on the % scale 0 is the no-effect control and ±100 the full control effect
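First, compound is pin-transferred into glyceraldehyde-3-phosphate coupling-enzyme reagent at 57.5 uM final and held 10 min at RT. Next, substrate, coupling system and AmpLite Red are added. After 20 min RT, fluorescence (525/598 nm) is read.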
* = called active by the depositor; ? = inconclusive; / = no result given; ! = not active in a repeat; [ ] = remark or other dose. Most compounds without a hit are left out; they make up all but 2.3% or so of the library. Unless noted, the call rests on the fitted dose curve; in most records, active means well fitted curve in the direction sought with a large enough effect; inconclusive means small, poorly fitted or top-dose-only effect, or another doubt; inactive means no such curve, though single readings can be large; an effect the other way counts as inactive or inconclusive.

SMILES	VDR inh	GoLoco inh red	HTT aggregate	KDM4E inh	HTT cytoprotect	Coupling enz
CCC(CC)C(=O)NC1CC(=O)N(c2ccc3c(c2)OCCO3)C1 (centres undefined)	0%	/	/	/	/	/
COc1ccc(/C=C/C(=O)OCC(=O)NC2CCCC2)cc1	-20%	/	/	/	/	/
O=[N+]([O-])c1cccc(-c2nc3ccc([N+](=O)[O-])cc3[nH]2)c1	32µM*	39%	?	2%	-22%	-9
CC1CCCN(S(=O)(=O)c2ccc(NC(=O)CNC3CCCC3)cc2)C1 (centres undefined)	5%	/	/	/	/	2
COc1cccc(NC(=O)c2cccc(C(=O)Nc3cccc(OC)c3)c2)c1	-10%	/	/	/	/	-2
COc1ccccc1NC(=O)C(=O)NCC(c1ccc2c(c1)OCO2)N1CCN(C)CC1 (centres undefined)	3%	/	/	/	/	/
CCCSc1ncc(Cl)c(C(=O)Nc2scc(-c3ccc(C)cc3)c2C(=O)OCC)n1	4%	/	/	/	/	/
C[c-]1[c-](C)[c-](C)[c-](C)[c-]1C.[Fe].c1cc2nccc(N3CCCC3)[c-]2c1 (centres undefined)	-7%	-7%	-40%[9.22 µM]	10µM*!	-2%[10 µM]	-33*!
CCOC(=O)CNC(=O)CSc1nc(-c2cccc(C)c2)ns1	79µM*	-6%	4%	-3%	-67%	1
Nc1[nH]c(N=NC(=O)c2ccccc2O)c2ccccc12	2%	22%	-28%	25µM*	/	-8
CCCCC1=CC2=CC(=O)C(C)(OC(=O)CC)C(=O)C2=CN1CCCCO (centres undefined)	-6%	-20%[14.2 µM]	17%[9.22 µM]	13µM*!	7%[10 µM]	-35*!
CC1=CC(C)C2COC(c3ccc[n+](C)c3)C1C2C (centres undefined)	0%	28µM*	-25%	-2%	-46%[10 µM]	0
O=C(O)c1ccc(-c2ccccc2Cl)o1	141µM*!	3%	2%	5%	-2%	20
CCCC(=O)NC(c1cccs1)c1cc([N+](=O)[O-])c2cccnc2c1O (centres undefined)	-22%	9%	11µM*	10µM*	8%[10 µM]	-32*
NNC(=O)c1ccc(OCC2CC(c3ccc(Cl)cc3)=NO2)cc1 (centres undefined)	-6%	-1%	12%[9.22 µM]	29%	-19%[10 µM]	5
CCOC(=O)c1ccc(N2C(=O)CC(C(=O)OC)=C2C)cc1	?	5%	?	1%	-71%[10 µM]	1
CC(C)(C)C1CCc2[nH]nc(C(=O)O)c2C1 (centres undefined)	1%	4%	-8%	4%	3.5µM*	0
CCOc1cc(CNc2ccccc2)cc(Br)c1OCC(=O)NC(C)(C)C	16%	-13%	35µM*	-9%	-33%	-1
CC(=O)OCCCNc1cc(Sc2ccc(Cl)cc2)c2nonc2c1[N+](=O)[O-]	10µM*	0%	-8%	-7%	-4%[10 µM]	-49*
Cc1ncc(CO)c(/C=N/NC(=O)c2cc(Br)ccc2O)c1O	-8%	0%	?	?	-132%	7
Cc1ccccc1N1C(=O)CC2(CCCC2)CC1=O	11%	6%	-11%	13%	?	1
Cc1cc(C(=O)Nc2sc3c(c2C#N)CCCC3)no1	-16%	3%	-10%	3%	-31%[10 µM]	-1
Cc1ccc(-c2ccc(C(=O)Nc3ccccc3)o2)c2ccccc12	?	9%	4%	-5%	/	-14
Clc1ccc(CN(Cc2ccccc2)C(c2cccs2)c2nnnn2C2CCCC2)cc1 (centres undefined)	4%	11%	-16%	2%	-27%	0
CC(=O)NCCSc1ccc(S(=O)(=O)N2CCCC2)cn1	-6%	/	/	/	/	/
SMILES	VDR inh	GoLoco inh red	HTT aggregate	KDM4E inh	HTT cytoprotect	Coupling enz
CC(C)=CC[C@@H](O)C1=CC(=O)c2c(O)ccc(O)c2C1=O	1.8µM*	-18%	/	/	-89%	/
Cc1ccccc1NC(=O)c1cc(C(=O)c2cc(Cl)ccc2O)cn(-c2ccccc2C)c1=O	-14%	47%	16µM*	-10%	34%[10 µM]	0
COC(=O)CCCC1=CC2=CC(=O)C(C)(OC(=O)c3cccs3)C(=O)C2=CN1CCN1CCOCC1 (centres undefined)	-20%	-22%[14.2 µM]	29%[9.22 µM]	-29%[11.4 µM]	2%[10 µM]	-38*!
CCCCC1=CC2=CC(=O)C(C)(OC(=O)CC)C(=O)C2=CN1Cc1ccc2c(c1)OCO2 (centres undefined)	0%	14%[14.2 µM]	-35%[9.22 µM]	18µM*!	-23%[10 µM]	-1
CN(C)/C=N/NC(=O)c1ccccc1	9%	1%	-1%	?	4%[10 µM]	-1
CCN(CC)c1ccc(NC(=O)Nc2ccc(C(C)=O)cc2)cc1	-13%	-4%	-2%	-7%	-23%[0.074 µM]	-3
O=C(Cn1nnc2ccccc2c1=O)N[C@H](C(=O)O)c1ccccc1	-19%	4%	-12%[9.22 µM]	-11%	3%[10 µM]	4
CC(C)CC(C(=O)NC(C)(C)C)N(Cc1ccccc1Cl)C(=O)c1snc(C(N)=O)c1N (centres undefined)	-1%	/	/	/	/	-3
CCN(CC)c1ccc(/C=C(\C#N)c2nc(-c3cccs3)c(NC(C)=O)s2)cc1	/	/	13µM*	-6%	3%[10 µM]	-8
CC1(C)Cc2ccccc2C(NNC(=O)c2ccccn2)=N1	-7%	-4%	18µM*	25µM*	-46%	-3
Cc1cc(C(C)(C)C)ccc1OC(=O)C1=CC=CN2CCS(=O)(=O)N=C12	-7%	/	/	/	/	/
CC(C)(C)C(=O)[C@H](C(c1ccccc1)N1CCOCC1)N1CCOCC1 (some centres undefined)	/	5%[14.2 µM]	/	/	/	/
CC(OC(=O)C1CC1)C(=O)Nc1ccc([N+](=O)[O-])cc1Cl (centres undefined)	-4%	7%	-5%	-1%	3.5µM*	1
COc1ccc(NC(=O)[C@@H]2[C@@H]3C(=O)N(C4CCCCC4)C(=O)[C@@H]3C3c4ccccc4C=CN32)cc1 (some centres undefined)	-1%	80%	-16%	11%	-13%	-31*
Cc1cc(C)cc(NC(=O)CSc2nncn3c2cc2occc23)c1	-6%	/	/	/	/	/
Cc1cc(Nc2ccccc2)nc(NCc2ccccc2)n1	-10%	6%	6.3µM*	?	7%[10 µM]	1
Cc1ccc(NC(=O)Cn2c(C)cc(C)c(C#N)c2=O)c(Cl)c1	-2%	0%	13%	?	3%	2
Cc1ccccc1OCCCCn1cnc2ccccc21	1%	0%	7.1µM*	-9%	-12%	4
